Hits are enriched below; roughly 2.4% of the tested compounds scored in any of these assays.
Pol eta inh-1: DNA polymerase eta (human) inhibition | recombinant Pol eta, fluorescent DNA replication assay | Potency, µM (top dose mostly 114 µM), without a hit: at the top dose activity change, negative = inhibition, most hits filed as inhibitors | actives 1.2% (n = 390,000) | AID 588591 | Q9Y253; also: potency is read from the fitted curve at half-maximal effect; % is scaled to controls: 0 for no effect and ±100 for the full control effect
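Pol eta (10 nM) was preincubated with compounds for 15 min at room temperature, after which fluorescent replication substrate (50 nM final) was added to start the reaction. Fluorescence was read kinetically at 0 and 10 min.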
FEN1 inh-1: inhibitors of human flap endonuclease 1; Recombinant FEN1 flap cleavage, fluorescence, 15 min; actives 0.35% (n = 390,000); AID 588795; Potency, µM (doses to about 114 µM), for the others: at the top dose activity change, negative = inhibition, usual class: inhibitors; also: potency is read from the fitted curve at half-maximal effect; % is scaled to controls: 0 for no effect and ±100 for the full control effect; nearly all actives have a fitted effect of over 65% in size
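Enzyme 10 nM, 15 min RT preincubation with compound; start with substrate 50 nM final; reads at 0 and 15 min; qHTS titration, four-parameter Hill fit.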
Pol beta inh-1: blocks human DNA polymerase beta activity | actives 1.3% (n = 340,000) | Pol beta primer extension/strand displacement, fluorescence kinetic | Potency, µM (series often up to 114 µM), for inactives: at the top dose activity change, negative = inhibition, actives largely listed as inhibitors; also: potency is read from the fitted curve at half-maximal effect; % is scaled to controls: 0 for no effect and ±100 for the full control effect
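Enzyme-only controls used 10 nM Pol beta; buffer lacking enzyme served as negative control. Compound preincubated 15 min, then 50 nM substrate added; 0 and 10 min reads at room temperature.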
POLI inh: DNA polymerase iota (human) inhibition | Potency, µM (highest dose often 115 µM), for inactives: at the highest dose activity, negative = inhibition, hits mostly inhibitors | AID 588590 | Pol iota fluorescent replication assay, 10 min | Q9UNA4 | actives 1% (n = 390,000); also: potency is read from the fitted curve at half-maximal effect
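Fluorescent replication assay read twice, at 0 min and 10 min after adding 50 nM (final) substrate. Enzyme (10 nM) and compounds were first incubated 15 min at room temperature; enzyme-free buffer wells were negative controls.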
WRN helicase inh-1: blocks human WRN helicase | actives 0.46% (n = 360,000) | Potency, µM (titrated, usually from 114 µM), for inactives: at the highest dose activity change, negative = inhibition, hits mostly inhibitors | Q14191 | WRN helicase unwinding, fluorescent forked duplex, kinetic | AID 651768; also: potency is read from the fitted curve at half-maximal effect; % is scaled to controls: 0 for no effect and ±100 for the full control effect; nearly all actives have a fitted effect of over 55% in size
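Screening of the MLSMR collection measured strand separation of a quenched forked DNA duplex (100 nM) by 20 nM WRN with 2 mM ATP, all final. Compounds were preincubated with enzyme 15 min at room temperature.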
Pol kappa inh-1: DNA polymerase kappa (human) inhibition | Q9UBT6 | purified Pol kappa, fluorescent DNA synthesis assay, 10 min | Potency, µM (series often up to 107 µM), without a hit: top-dose activity, negative = inhibition, hits mostly inhibitors | actives 0.53% (n = 400,000) | AID 588579; also: potency is read from the fitted curve at half-maximal effect; % is scaled to controls: 0 for no effect and ±100 for the full control effect
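Pol kappa 10 nM + cpd, 15 min RT; start w/ substrate 50 nM final; fluorescence kinetic read, 0 and 10 min. Neg ctrl: buffer, no enzyme.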
Pol beta inh-2: Inhibitors of human DNA polymerase beta, hit validation; shares compounds with Pol beta inh-1; Pol beta primer extension/strand displacement, fluorescence kinetic; Potency, µM, actives largely listed as inhibitors; actives 87% (n = 250); AID 540280; calls by dose curve; also: potency is read from the fitted curve at half-maximal effect
Klenow inh: inhibits Klenow fragment polymerase in counter-screen; activity change, negative = inhibition, % at 57.1 µM; Klenow exo- polymerase counter-screen, fluorescent DNA substrate; shares compounds with Pol beta inh-1; 250 tested, under 10 active
HIV RT inh: inhibits HIV-1 reverse transcriptase in counter-screen. activity % (negative = inhibition, positive = activation), % at 57.1 µM. HIV-1 RT polymerase activity, counter-screen. shares compounds with Pol beta inh-1. 250 tested, under 10 active
POLB valid: DNA polymerase beta inhibition, radiolabeled validation; radiolabeled primer extension gel assay, phosphorimager; shares compounds with Pol beta inh-1; inhibition, % at 10 µM; actives 91% (n = 110);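 active = inhibition at 10 µM of 30% or more; inconclusive = no clear call, values can overlap the other calls; inactive = inhibition at 10 µM under 30%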
POLI cherry-pick: Inhibitors of human DNA polymerase iota, confirmation. shares compounds with Pol kappa inh-1. Pol iota primer extension, TAMRA/BHQ fluorescence. Potency, µM, hits mostly inhibitors. actives 77% (n = 1,500). AID 720496; also: potency is read from the fitted curve at half-maximal effect
Pol kappa inh-2: confirmation of human DNA polymerase kappa inhibitors; purified Pol-kappa, fluorescent strand-displacement substrate; Potency, µM, most hits filed as inhibitors; AID 720501; actives 76% (n = 920); shares compounds with Pol eta inh-1; also: potency is read from the fitted curve at half-maximal effect
Pol eta inh-2: confirmation of human DNA polymerase eta inhibitors; shares compounds with Pol eta inh-1; Pol eta primer extension, TAMRA/BHQ fluorescence, 10 min; Potency, µM, hits mostly inhibitors; actives 64% (n = 2,600); also: potency is read from the fitted curve at half-maximal effect
FEN1 inh-2: FEN1 inhibition, cherry-pick retest; actives 79% (n = 880); shares compounds with FEN1 inh-1; FEN1 flap cleavage, TAMRA/BHQ2 fluorogenic DNA substrate; Potency, µM, usual class: inhibitors; also: potency is read from the fitted curve at half-maximal effect; nearly all actives have a fitted effect of over 60% in size
WRN helicase inh-2: WRN helicase inhibition, cherry-pick retest | shares compounds with WRN helicase inh-1 | WRN helicase DNA unwinding, fluorescence kinetic | actives 63% (n = 610) | AID 720497 | Potency, µM (titrated, usually from 57.1 µM), inactives show at the highest dose activity, negative = inhibition, actives largely listed as inhibitors; also: potency is read from the fitted curve at half-maximal effect; nearly all actives have a fitted effect of over 65% in size
TO DNA binding: binds DNA, flagged in WRN inhibitor counterscreen. thiazole orange DNA binding displacement, fluorescence. shares compounds with WRN helicase inh-1. Potency, µM (doses to about 57.1 µM), without a hit: at the highest dose activity change, negative = inhibition, most hits filed as inhibitors. actives 10% (n = 610);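 also: drop in dye fluorescence marks compound binding to DNA; potency is read from the fitted curve at half-maximal effect; % is scaled to controls: 0 for no effect and ±100 for the full control effect; nearly all actives have a fitted effect of over 60% in size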
BLM counter: blocks human BLM helicase in WRN counterscreen | shares compounds with WRN helicase inh-1 | Recombinant BLM helicase DNA unwinding, red fluorescence | Potency, µM (highest dose often 57.1 µM), without a hit: top-dose activity change, negative = inhibition, hits mostly inhibitors | actives 60% (n = 610) | AID 720503; also: potency is read from the fitted curve at half-maximal effect; nearly all actives have a fitted effect of over 60% in size
Starred values were filed as active, the others as inactive; ? = inconclusive; nt = no result given; [ ] = remark or other dose. Unless noted, calls follow the shape of the dose curve; as a rule, active = well fitted curve in the direction sought with a large enough effect; inconclusive = small, poorly fitted or top-dose-only effect, or another doubt; inactive = no such curve, though single readings can be large; an effect the other way counts as inactive or inconclusive.

SMILES	Pol eta inh-1	FEN1 inh-1	Pol beta inh-1	POLI inh	WRN helicase inh-1	Pol kappa inh-1	Pol beta inh-2	Klenow inh	HIV RT inh	POLB valid	POLI cherry-pick	Pol eta inh-2	others
Oc1ccc(Nc2ccc3ccccc3c2)cc1	-13.7%	-3.2%	nt	?	?	-31.9%	nt	nt	nt	nt	nt	nt	WRN helicase inh-2=-23.0%;TO DNA binding=?;BLM counter=?
O=S(=O)(c1ccc(C(F)(F)F)cc1)N1CCN(c2nc(-c3ccccc3)nc3ccccc23)CC1	nt	-22.3%	nt	23.9%	nt	9.6%	nt	nt	nt	nt	nt	nt
CCCCCCCCCCCCCCCC(=O)OC[C@H](O)[C@H]1OC[C@@H](O)[C@@H]1O	nt	nt	nt	nt	nt	-9.8%[19.4 µM]	nt	nt	nt	nt	nt	nt
Cc1ccc(-n2cccc2/C=C2/C(=N)N3C(=NC2=O)SN=C3S(C)(=O)=O)cc1	31.6µM*	?	15.8µM*	17.8µM*	?	?	15.8*	-23.8	19.0	nt	84.4*	67.5*
CC1=C(C(=O)OC(C)C)C(c2ccc(Cl)cc2)n2c(s/c(=C\c3ccc(OCC(=O)O)cc3)c2=O)=N1 (stereo unspecified)	8.91µM*	?	3.55µM*	?	-10.6%[11.6 µM]	-30.9%	7.08*	-6.2	19.4	nt	37.7*	60.1*	FEN1 inh-2=67.5*
CCN(CC)C(=S)S	nt	nt	nt	nt	nt	2.5%[19.4 µM]	nt	nt	nt	nt	nt	nt
CNC(=O)COC(=O)c1cc(-c2ccco2)nc2ccccc12	11.2µM*	50.1µM*	3.55µM*	?	79.4µM*	25.1µM*	28.2*	-38.3	?	99.9*	21.2*	19*	FEN1 inh-2=?;WRN helicase inh-2=15.2µM*;TO DNA binding=-28.5%;BLM counter=4.82µM*
c1coc(-c2nnc3sc(Cc4cccs4)nn23)c1	28.2µM*	56.2µM*	12.6µM*	7.94µM*	44.7µM*	20µM*	22.4*	-10.1	38.2	35.6*	?	?
COC(=O)CCCC1=CC2=CC(=O)C(C)(OC(=O)c3cccs3)C(=O)C2=CN1Cc1ccccc1 (stereo unspecified)	-13.5%	10.8%	?	?	-13.8%	-6.3%	nt	nt	nt	nt	nt	nt
Cc1ccc(NC(=O)c2c3c(nc4ccccc24)CCC3)cc1S(=O)(=O)N(C)C	?	-5.7%	10µM*	22.4µM*	-3.3%[11.6 µM]	79.4µM*	35.5*	-15.7	45.4	89.0*	nt	?
Cc1ccc(-c2cc(-c3ccco3)c(C#N)c(=O)[nH]2)cc1	28.2µM*	?	11.2µM*	?	31.6µM*	?	22.4*	-27.6	-4.5	96.4*	21.2*	15.1*	FEN1 inh-2=67.5*
CN(C)CCCNc1cc(N2CCN(C)CC2)ncn1	nt	13.9%	nt	4.1%	nt	-2.2%	nt	nt	nt	nt	nt	nt
O=C(O)CCCCCNC(=O)/C=C/c1ccco1	2.8%	16.0%	?	-16.3%	-11.3%	-17.4%	nt	nt	nt	nt	nt	nt
CCN(CC)S(=O)(=O)c1ccc(C(=O)OCC(=O)NCc2ccco2)cc1	?	-5.2%	?	?	-30.6%	?	nt	nt	nt	nt	nt	nt
CCOc1ncccc1C(=O)NNC(=O)c1cccc(S(=O)(=O)Nc2ccc(OC)cc2)c1	-11.1%	12.1%	-27.1%	3.8%	?	-3.0%	nt	nt	nt	nt	nt	nt	WRN helicase inh-2=-23.4%;TO DNA binding=-8.1%;BLM counter=-14.1%
O=C(CSc1n[nH]c(-c2ccccc2)n1)c1ccc(O)c(O)c1	39.8µM*	-0.6%	15.8µM*	17.8µM*	15.8µM*	25.1µM*	31.6*	-27.7	?	25.4	nt	nt	WRN helicase inh-2=19.2µM*;TO DNA binding=-2.0%;BLM counter=19.2µM*
CC1CCC2(CC1)NC(=O)N(CC(=O)Nc1sc3c(c1C(N)=O)CCC3)C2=O (stereo unspecified)	17.8µM*	-29.6%	5.01µM*	11.2µM*	50.1µM*	?	20*	-10.6	?	99.7*	37.7*	19*
O=C(CNC(=O)c1ccc(Br)cc1)N=Nc1c(O)[nH]c2ccc([N+](=O)[O-])cc12	-17.4%	6.2%	?	?	-24.2%	-13.3%	nt	nt	nt	nt	nt	nt
O=C1N=c2ccccc2=C1c1sc(Nc2ccc(O)cc2)nc1O	31.6µM*	?	20µM*	8.91µM*	?	35.5µM*	7.94*	-37.8	6.0	nt	47.4*	?	Pol kappa inh-2=16.8*;FEN1 inh-2=75.7*
Cc1ccc(/C=C/C(=O)N2CCc3ccccc32)o1	8.91µM*	-17.6%	12.6µM*	35.5µM*	?	?	17.8*	-3.2	19.9	nt	67*	67.5*
N#Cc1c(NC(=O)CSc2ncnc3sccc23)oc(-c2ccco2)c1-c1ccco1	14.1µM*	?	10µM*	?	?	44.7µM*	28.2*	-19.9	-1.7	92.8*	42.3*	19*	Pol kappa inh-2=6.7*;FEN1 inh-2=67.5*
CCOc1cc(/C=C2\C(=O)ON=C2C)ccc1OCc1ccccc1	?	-1.6%	-19.3%	15.2%	?	3.2%	nt	nt	nt	nt	nt	nt	WRN helicase inh-2=?;TO DNA binding=0.0%;BLM counter=-11.8%

Assay outcomes (PubChem BioAssay)
